The source of these data is PubChem BioAssay (NCI).

About 83,000 compounds went through this panel and 20% of them were active in at least one assay; those are over-represented in the sample as a whole.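 Cells were grown in 96-well plates and exposed to the test compound at a single concentration for 48 hours; results are reported as percent growth, with values below 10 considered active.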 Active and inactive are the calls of the source.

The subject of this test is HCC-2998 colon. Put plainly: NCI-60 one-dose screen, 48 h (100 = growth as untreated, 0 = no growth, -100 = all killed). The following applies: 10 µM unless noted. How it is done: Growth inhibition of the HCC-2998 human tumor cell line is measured as a screen for anti-cancer activity. Cells are grown in 96 well plates and exposed to the test compound for 48 hours. Compounds are tested at a single concentration, which is 10^-5 M for most compounds. The reported endpoint is percent growth (GI% or GIPRCNT), where numbers from 0 - 100% represent growth inhibition, and numbers from -100% - 0 represent cell death. For example, a value of 40 represents 60% growth inhibition. A value of 0 means no net growth occurred over the course of the experiment. A value of -40 indicates 40% of cells at the beginning of the experiment died by the end of the experiment. A value of -100 means all cells are dead at the end of the experiment.
NCI-60 Human Tumor Cell Lines Screen was performed using the standard one-dose NCI protocol, which is described in more detail at https://dtp.cancer.gov/discovery_development/nci-60/default.htm.
Compounds with GIPRCNT values below 10 were considered active. Activity score was based on GIPRCNT using the following formula: […]
Score is 0 for GIPRCNT values of 100 or above, 50 for GIPRCNT values of 0, and 100 for GIPRCNT values of -100.
For `CC1(C)CCC(S(=O)(=O)c2ccc3c(c2)/C(=N\O)c2cc(S(=O)(=O)N4CCC(O)(c5cccc(C(F)(F)F)c5)CC4)ccc2-3)CC1`, the growth is -82.9% (active). Regarding `CCCC(=O)NC(c1ccc2c(c1)OCO2)c1ccc2cccnc2c1O` (stereo not given), the growth is 38% (inactive). As to `CC(C)CCNC(=O)Cn1cccc(NC(=O)OCc2ccccc2)c1=O`, the growth is 103% (inactive). For the molecule `CCN(CC)C(=S)SC(SC(=S)N(CC)CC)C(=O)c1nnn(-c2ccc([N+](=O)[O-])cc2)c1C`, the growth was 104% (inactive).

Take `CC(C)=CCC[C@](C)(O)[C@H]1CC[C@]2(C)[C@@H]1CC[C@@H]1[C@@]3(C)Cc4nccnc4C(C)(C)[C@@H]3CC[C@]12C`: the growth was 79.4% (inactive).

As to `COc1ccc(-c2nc3c(c(-c4ccccc4)nn3-c3ccccc3)c(-c3ccc(N4CCN(C)CC4)cc3)c2C#N)cc1`, the growth is 106% (inactive). Take `CNC(=O)c1cc(Oc2ccc3c(c2)sc2nc(-c4cc(OC)c(OC)c(OC)c4)cn23)ccn1`: the growth was 74.6% (inactive). Then `CS(=O)(=O)c1cccc(-c2c(-c3cccc(OS(N)(=O)=O)c3)nc3sccn23)c1`, with 104% (inactive); and `O=C(/C=C(/C=C/c1cccc2[nH]ccc12)OB(F)F)/C=C/c1cccc2[nH]ccc12`, with -84.1% (active).

As for `CCCC(O)Cn1ncc(C(=O)OCC)c1NC(=O)NCc1ccccc1F` (stereo not given), the growth was 87.8% (inactive). With `COc1ccc(C(=O)Nc2ncc(Cc3ccc(F)cc3)s2)cc1`, the growth was 8.19% (active). In the case of `CC(C)N1CCN(Cc2ccc3c(NNC(=O)c4ccccc4)nc4cc(F)ccc4n23)CC1`, the growth was 25% (inactive). Take `COc1cccc([C@H]2c3[nH]c4ccccc4c3C[C@H]3C(=O)N(CCCCCCC(=O)NO)CC(=O)N23)c1`: the growth is 68.2% (inactive).

With `CCOC(=O)C1=C(NC)OCC1=O`, the growth is 102% (inactive). For the molecule `CN1CCN(c2ccc(NC(=O)c3cncnc3Nc3ccc(OCc4ccccn4)c(Cl)c3)cc2)CC1`, the growth is 67.4% (inactive). In the case of `COc1cccc(NC(=O)Cn2cc(CN3CCN(c4ccnc5cc(Cl)ccc45)CC3)nn2)c1`, the growth was 93% (inactive). For the molecule `COC(C(=O)[C@@H](O)[C@@H](C)O)[C@@H]1Cc2cc3cc(O[C@H]4C[C@@H](O[C@H]5C[C@@H](O)[C@H](O)C(C)O5)[C@H](O)C(C)O4)cc(O)c3c(O)c2C(=O)[C@H]1O[C@H]1C[C@@H](O[C@H]2C[C@@H](O[C@H]3C[C@@H](OC)[C@H](O)C(C)O3)[C@@H](O)C(C)O2)[C@H](O)C(C)O1` (stereo not given in full), the growth is 63.7% (inactive). `Cc1ccc(C2=Nc3c(N)ncnc3NC(c3ccc4c(c3)OCO4)C2)cc1` (stereo not given): the growth was 2.97% (active). Consider `COC(=O)[C@H]1CCCN1C[C@@H](O)CN1C(=O)/C(=C\c2cc(OC)c(OC)c(OC)c2)c2ccccc21`, for which the growth was 102% (inactive). For `Clc1ccc(CNc2c3ccccc3nc3ccccc23)cc1`, the growth is -10.2% (active). Then `C=C1CC[C@@H]2[C@](C)(COC(C)=O)[C@H](OC(C)=O)CC[C@@]2(C)[C@@H]1CC(Sc1ccccc1)C1=CCOC1=O` (stereo not given in full), with 44.7% (inactive); and `CCOC(=O)/C=C1\S/C(=N\Nc2cc(=O)[nH]c3ccc(Cl)cc23)N(c2ccccc2)C1=O`, with 105% (inactive); and `Cn1cc(-c2nc(-c3c[nH]c4ccncc34)cs2)c2ccccc21`, with -52.3% (active). For the molecule `CC(=O)N(N=Nc1ccccc1)c1cccc2ccccc12`, the growth was 94.7% (inactive). With `C#COc1cccc(Nc2ncnc3ncc(NC(=O)CCl)cc23)c1`, the growth was 51.5% [6.25 µM] (inactive). As to `CCCCCC(=O)OCC(=O)O[C@@H]1C[C@]2(C(C)C)O[C@@]1(C)[C@@H]1CC[C@@H](C)[C@H]1[C@@H]2OC(=O)/C=C/c1ccccc1`, the growth is 88.5% (inactive). With `COc1cc2c(c(OC)c1OC)C(=O)CC(c1cccc(NC(=O)c3ccc(Br)cc3)c1)O2` (stereo not given), the growth was 72.7% (inactive). As to `C#CCn1cnc2c(Nc3cccc(NC(=O)C=C)c3)ncnc21`, the growth was 105% (inactive). For `Fc1ccc(-c2nn(-c3ccccc3)cc2-c2nc3ccccc3o2)cc1`, the growth is 101% (inactive). In the case of `CN1C(=O)N(C)C2Nn3c(s/c(=C\c4ccc(C(F)(F)F)cc4)c3=O)=NC21` (stereo not given), the growth was 113% (inactive). On to `Nc1c(C(=O)Nc2ccncc2)sc2nc3c(cc12)CCCCCC3`, for which the growth is 94.1% (inactive). For the molecule `O=C(Nc1nn(-c2ccc(Cl)cc2Cl)nc1-c1ccccc1)c1ccccc1`, the growth was 108% (inactive). Turning to `COc1cc(-c2nc3cc(Cl)c(Cl)cc3[nH]2)ccc1OCC(=O)N=Nc1c(O)[nH]c2ccc([N+](=O)[O-])cc12`, the growth is 71.8% (inactive).

As to `CCCCC[C@@H]1Cc2cc(O)c(C(=O)O)c3c2[C@H](C[C@]2(OC[C@@H](CC(=O)[C@@](C)(CC)C(=O)OC)[C@@H]2C)O3)O1`, the growth was 133% (inactive). In the case of `CCCCNc1ccc(C#N)c(OCCN(CC)CC)c1`, the growth was 108% (inactive). Under `Cc1ccccc1NC(=O)c1sc2nc(C)c(C(=O)/C=C/c3ccccc3)cc2c1N` stands -36.9% (active).

As for `Cn1c(O)c(C=NCCN=Cc2c(O)n(C)c(=O)n(C)c2=O)c(=O)n(C)c1=O`, the growth was 92.2% (inactive). Under `O=C(NNc1nccc(Nc2ccc(S(=O)(=O)Nc3ccncc3)cc2)n1)c1ccccc1` stands 21.4% (inactive); under `O=C(OCc1ccc2c(Cl)cc(Cl)c(O)c2n1)n1cncn1`, 54.4% (inactive).

Take `O=C1Nc2ccccc2[C@]12CC(c1ccccc1)=NN2`: the growth was 65% (inactive).
